Measurements from PubChem BioAssay (NCATS).
Where “and” joins values, the source holds several entries; their conditions need not be identical. Equal entries are not always repeated. Inconclusive results are not listed. More than one record can exist for a structure, and the calls need not agree. Calls of active or inactive are those of the source. Calls follow the shape of the dose curve; as a rule, active = well fitted curve in the direction sought with a large enough effect; inconclusive = small, poorly fitted or top-dose-only effect, or another doubt; inactive = no such curve, though single readings can be large; an effect the other way counts as inactive or inconclusive.

What was measured:
[1] = Viability qHTS for spleen associated tyrosine kinase inhibitor (SYKi) naive MV4-11 cells (AID 1963823); also: nearly all actives have a fitted effect of over 40% in size
Summary of the method: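 In this viability screen, compounds acted on SYK inhibitor naive MV4-11 cells for three days (72 hr, 37 C). Remaining viable cells were measured by CellTiter-Glo luminescence following a 10 min room-temperature development.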

[2] = Viability qHTS for spleen associated tyrosine kinase inhibitor (SYKi) drug resistant MV4-11 cells (AID 1963824); also: nearly all actives have a fitted effect of over 35% in size
Summary of the method: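 SYK inhibitor-resistant MV4-11 AML cells, 500 per well, added to predispensed compounds and incubated 72 hr at 37 C, 5% CO2. Viability measured by CellTiter-Glo luminescence after 10 min at room temperature.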

[3] = Cellular viability qHTS for adrenocortical cancer (ACC) cell line SW-13 (AID 1963989); details: SW-13 ACC cells viability, CellTiter-Glo, 48 h; activity (max response): stronger effect = lower value; also: nearly all actives have a fitted effect of over 65% in size;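 as to activity (max response): cells grown in serum-free medium with ITS supplement; % is scaled to controls: 0 for no effect and ±100 for the full control effect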
Summary of the method: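 Luminescent ATP read-out (CellTiter-Glo, 20 min at room temperature) measured metabolically competent SW-13 cells after 48 h compound treatment. Final concentrations spanned up to 46 uM; bortezomib served as positive control.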

[4] = Cellular viability qHTS for adrenocortical cancer (ACC) cell line NCI-H295R (AID 1963990); also: nearly all actives have a fitted effect of over 60% in size
Summary of the method: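 IC50 and maximal efficacy derive from four-parameter logistic modelling of titration curves, with reads scaled between DMSO-only wells (0%) and doxorubicin hydrochloride (100% inhibition). Compounds spanned up to 46 uM over 48 h.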
Potency is read from the fitted curve at half-maximal effect.

Compound	Potency [1]	Potency [2]	activity (max response) [3]	Potency [4]	Potency [3]
N#Cc1cc(NC(=O)C(=O)O)c(Cl)c(NC(=O)C(=O)O)c1	inactive	inactive	14% (inactive)	inactive	
Cc1cccn2c(=O)c(-c3nnn[nH]3)cnc12	inactive	inactive	-1.53% (inactive)	inactive	
O=C(O)c1cc(O)c(O)c(O)c1	inactive	13.3 µM (active)	-1.2% (inactive)	inactive	
COc1cc(OC)c2c(=O)[nH]c(-c3cc(C)c(OCCO)c(C)c3)nc2c1	14.6 µM (active)	13 µM (active) and 9.34 µM (active)	-6.15% (inactive)	inactive	
Cc1c[nH]c2ncnc(N3CCC(CN)(C(=O)Nc4cccc(OC(=O)N(C)C)c4)CC3)c12	517 nM (active) and 662 nM (active)	1.3 µM (active) and 1.66 µM (active)	-9.88% (inactive)	inactive and 22.4 µM (active)	
Cc1sccc1Br	inactive	inactive	-3.04% (inactive)	inactive	
CC(=O)[C@]1(N)Cc2c(O)c3c(c(O)c2[C@@H](O[C@H]2C[C@H](O)[C@H](O)CO2)C1)C(=O)c1ccccc1C3=O	5.9 µM (active)	4.68 µM (active)	-6.73% (inactive)	inactive	
CC(C)(C)Sc1c(CC(C)(C)C(=O)O)n(Cc2ccc(Cl)cc2)c2ccc(OCc3ccc4ccccc4n3)cc12	inactive and 16.6 µM (active)	inactive and 11.8 µM (active)	0.331% (inactive)	inactive	
Cc1ccc(S(=O)(=O)Nc2cc(C(F)(F)F)ccc2C(=O)Nc2nc(-c3ccccc3)cs2)cc1	2.95 µM (active)	2.95 µM (active)		2.51 µM (active)	2.24 µM (active)
CCCCc1nc2cc(/C=C/C(=O)NO)ccc2n1CCN(CC)CC	411 nM (active) and 525 nM (active)	291 nM (active) and 468 nM (active)		0.708 µM (active)	2 µM (active)
CC(C)(C)C1CCC(CC2=C(O)c3ccccc3C(=O)C2=O)CC1 (stereo unspecified)	inactive	inactive	12.3% (inactive)	inactive	
Cc1c(NC(=O)c2cc(C(N)=O)nc3cc(F)ccc23)c(C(F)(F)F)nn1Cc1ccc(C(C)(C)C)cc1	20.9 µM (active)	16.6 µM (active)	8.86% (inactive)	inactive	
C/C=C/C/C=C/CCC(=O)[C@H]1O[C@H]1C(N)=O	8.33 µM (active)	6.61 µM (active)		20 µM (active)	25.1 µM (active)
Cc1cc(-c2nc3cc(F)ccc3s2)ccc1NC(=O)[C@@H](N)CCCCN	2.31 µM (active)	2.59 µM (active)		17.8 µM (active)	25.1 µM (active)
COc1ccc2cc1Oc1cc3c(cc1OC)CC[N+](C)(C)[C@H]3Cc1ccc(cc1)Oc1c(OC)c(OC)cc3c1[C@@H](C2)[N+](C)(C)CC3	inactive	inactive	15.7% (inactive)	inactive	
COc1cc(C(=S)N2CCOCC2)cc(OC)c1OC	inactive	inactive	1.86% (inactive)	inactive	
CC(C)Oc1ccc(-c2nn([C@@H](C)c3oc4ccc(F)cc4c(=O)c3-c3cccc(F)c3)c3ncnc(N)c23)cc1F	14.8 µM (active)	11.8 µM (active)	7.73% (inactive)	inactive	
O=C(O)CC(O)C(=O)O (stereo unspecified)	inactive	inactive	12.9% (inactive)	inactive	
CC1=C(CO)C(=O)O[C@@H]([C@@H](C)[C@H]2CC[C@H]3[C@@H]4C[C@H]5O[C@]56[C@@H](O)C=CC(=O)[C@]6(C)[C@H]4CC[C@]23C)C1	0.296 µM (active)	317 nM (active) and 263 nM (active)		0.447 µM (active)	1.58 µM (active)
O=C(O)C(S)C(S)C(=O)O (stereo unspecified)	inactive	inactive	13.2% (inactive)	inactive	
NCc1ccc(S(N)(=O)=O)cc1	inactive	inactive	-8.11% (inactive)	inactive	
Cc1c(F)ccc(C(=O)Nc2cc([N+](=O)[O-])ccc2N2CCN(C)CC2)c1Cl	1.32 µM (active)	2.91 µM (active)	-19.1% (inactive)	inactive	
COc1cc2[nH]c(=O)[nH]c(=O)c2cc1OC	inactive	inactive	11.4% (inactive)	inactive	
C[C@H](CCC(=O)O)[C@H]1CC[C@H]2[C@@H]3C(=O)C[C@@H]4CC(=O)CC[C@]4(C)[C@H]3CC(=O)[C@]12C	inactive	inactive	15.5% (inactive)	inactive	
